Laboratory results: PubChem BioAssay (NCATS)
A number with no mark means an inactive call. For some of these results: Results with a measured potency or affinity are listed apart. Activity calls are given as the source filed them. No rule for the calls is given here.

Experiments:
[1] = Ebola virus entry assay, green fluorescence channel
[2] = Ebola virus entry assay, blue channel fluorescence
[3] = Ebola virus entry assay, ratio channel
[4] = Ebola virus entry assay, green channel fluorescence
[5] = Ebola virus entry assay, reporter ratio channel; Channel type: primary
[6] = Ebola virus entry assay, blue channel (ratio component)
For efficacy in this document: 0% is about no effect.

Structure (SMILES)	efficacy [1] [%]	AC50 [2]	outcome [3]	outcome [4]	outcome [5]	outcome [2]	AC50 [3]	AC50 [5]	outcome [6]
C/C=C(/C(=C/C)c1ccc(O)cc1)c1ccc(O)cc1	-16.1	28.2 µM (active)	inactive	inactive	inactive				
CCCOc1ccccc1-c1nc2n[nH]nc2c(=O)[nH]1	11		inactive	inactive	inactive	inactive			
CC(C)(C)CC(C)(C)c1ccc(O)c(Cc2ccc(Cl)cc2Cl)c1	12.2	22.4 µM (active)		inactive			14.1 µM (active)	14.1 µM (active)	
CCc1cc2cc(OC)c(OC)cc2c(Cc2ccccc2)n1	32.1	25.1 µM (active)	inactive	inactive				31.6 µM (active)	
CCCOc1ccc2nc(NC(=O)OC)[nH]c2c1	-28.5	0.501 µM (active)		inactive			0.562 µM (active)	0.562 µM (active)	
Cc1cc(N)c2cc(NC(=O)Nc3ccc4nc(C)cc(N)c4c3)ccc2n1	18	22.4 µM (active)		inactive			20 µM (active)	20 µM (active)	
O=C(Nc1ccc([N+](=O)[O-])cc1Cl)c1cc(Cl)ccc1O	35.2	0.891 µM (active)		inactive			1 µM (active)	1 µM (active)	
CCOC(=O)[C@H](CCc1ccccc1)N[C@H]1CS[C@H](c2cccs2)CN(CC(=O)O)C1=O	24		inactive	inactive	inactive	inactive			
CC(=O)Oc1ccc2c(c1)CC[C@@H]1[C@@H]2CC[C@]2(C)[C@@H](O)CC[C@@H]12	11.1	35.5 µM (active)		inactive			22.4 µM (active)	22.4 µM (active)	
CC[C@H]1CN2CCc3cc(OC)c(OC)cc3[C@@H]2C[C@@H]1C[C@H]1NCCc2cc(OC)c(OC)cc21	58.8	17.8 µM (active)		inactive			17.8 µM (active)	17.8 µM (active)	
CCCCC(=O)O[C@]1(C(=O)CO)[C@@H](C)C[C@H]2[C@@H]3CCC4=CC(=O)C=C[C@]4(C)[C@@]3(F)[C@@H](O)C[C@@]21C	22.2		inactive	inactive	inactive	inactive			inactive
Cc1cccc(Nc2cc(Cl)nc(SCC(=O)O)n2)c1C	19.8		inactive	inactive	inactive	inactive			
O=[N+]([O-])c1nccn1CO[C@@H](CO)[C@H](O)CO	-11.8		inactive	inactive	inactive	inactive			inactive
Nc1ccc(S(=O)(=O)Nc2nccs2)cc1	-14		inactive	inactive	inactive	inactive			inactive
CC[N+](CC)(CC)CCOC(=O)C(C1CCCC1)C1CCCC1	39.4		inactive	inactive	inactive	inactive			inactive
COC(=O)C1=C(C)NC(C)=C(C(=O)OC)C1c1ccccc1[N+](=O)[O-]	16.8		inactive	inactive	inactive	inactive			inactive
